Experimental data reported in PubChem BioAssay AID1159580 (chemical genetic matrix, 2015).
Out of some 5,500 compounds screened, about 2,000 (36%) were called active. Another 18% or so got no clear call; they are omitted. Cut-off read from the data, not from the text of the source: active = normalized growth mostly below about 0.91 (no sharp cut-off); inconclusive = no clear call, values can overlap the other calls; inactive = mostly above about 0.92. The list shows a part of the results.

Assay: chemical genetic growth profiling, strain panel (AID 1159580);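 note: tested at 20 µM; growth read once vehicle control cultures reached saturation at 30 °C; 1 = growth at the plate median or of vehicle wells; lower values mean less growth of the strain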
Conditions: S. cerevisiae deletion strains, growth OD

Measured: normalized growth

COc1ccc([C@@H]2Sc3ccccc3N(CCN(C)C)C(=O)[C@@H]2OC(C)=O)cc1
inactive: locus YAL013W, strain DEP1, stronger effect = lower value 0.989 | locus YAL040C, strain CLN3, stronger effect = lower value 1.01 | locus YCL061C, strain MRC1 (second series), stronger effect = lower value 0.988 | locus YDR150W, strain NUM1, stronger effect = lower value 1.01 | locus YDR363W, strain ESC2, stronger effect = lower value 0.951 | locus YER002W, strain NOP16, stronger effect = lower value 1.02 | locus YGR078C, strain PAC10, stronger effect = lower value 0.961 | locus YGR229C, strain SMI1, stronger effect = lower value 0.971 | locus YJR075W, strain HOC1, stronger effect = lower value 1 | locus YMR263W, strain SAP30, stronger effect = lower value 0.993 | locus YMR307W, strain GAS1, stronger effect = lower value 1 | locus YNL153C, strain GIM3, stronger effect = lower value 1.01 | locus YNL175C, strain NOP13, stronger effect = lower value 0.99 | locus YNL197C, strain WHI3, stronger effect = lower value 1.1 | locus YNL224C, strain SQS1, stronger effect = lower value 1.02 | locus YNL322C, strain KRE1, stronger effect = lower value 0.967 | locus YOR083W, strain WHI5 (second series), stronger effect = lower value 1.03 | locus YPL055C, strain LGE1, stronger effect = lower value 0.955 | locus YPL241C, strain CIN2, stronger effect = lower value 0.988
